Data from PubChem BioAssay (Tox21).
Records with an inconclusive call do not appear. More than one record can exist for a structure, and the calls need not agree. Activity calls are given as the source filed them. Unless noted, calls come from the whole dose curve; as a rule, active = well fitted curve in the direction sought with a large enough effect in the repeat runs; inconclusive = weak or mixed curves; inactive = no such curve, though single readings can be large; an effect the other way counts as inactive or inconclusive.

Key:
[1] = qHTS assay to identify small molecule antagonists of the thyroid receptor (TR) signaling pathway - cell viability counter screen (AID 743064); note: nearly all actives have a fitted effect of over 50% in size
How it was run: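 GH3.TRE-Luc rat pituitary cells carrying a TRE-luciferase reporter were treated with compound plus 1 nM T3 (final) for 23.5 h at 37 °C. Viability was then read in the same wells by CellTiter-Fluor fluorescence after a further 30 min.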

[2] = qHTS assay to identify small molecule antagonists of the thyroid receptor (TR) signaling pathway (AID 743065); note: series mostly up to about 70 µM; nearly all actives have a fitted effect of over 55% in size
How it was run: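 GH3.TRE-Luc rat pituitary cells (two TREs driving luciferase) were dosed with compound, then stimulated with 1 nM T3 (final) for 23.5 h at 37 C. ONE-Glo luminescence was the read-out, with CellTiter-Fluor fluorescence as the cytotoxicity counter-screen.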

[3] = system: thyroid hormone receptor (rat, GH3 cells); experiment: qHTS assay to identify small molecule agonists of the thyroid receptor (TR) signaling pathway (AID 743066; calls by dose curve)
[4] = target: Estrogen receptor (Homo sapiens) (UniProt P03372); experiment: qHTS assay to identify small molecule antagonists of the estrogen receptor alpha (ER-alpha) signaling pathway (AID 743069; active = well fitted curve in the direction sought with a large enough effect in the signal ratio in the repeat runs, not every such curve was filed as active; the % refers to the signal ratio)
How it was run: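 Reporter cells (ER-alpha-bla, HEK293 background) are conditioned overnight in stripped-serum medium (2% charcoal-stripped FBS). Compound and 17beta-estradiol exposure runs 18 hr at 37C, 5% CO2.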

[5] = qHTS assay to identify small molecule antagonists of the estrogen receptor alpha (ER-alpha) signaling pathway - cell viability counter screen (AID 743074; calls by dose curve;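 note: HEK293 cells carrying ER-alpha-UAS-bla reporter stimulated with 17beta-estradiol; nearly all actives have a fitted effect of over 45% in size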)
[6] = target: Estrogen receptor (Homo sapiens) (UniProt P03372); experiment: qHTS assay to identify small molecule agonists of the estrogen receptor alpha (ER-alpha) signaling pathway (AID 743075; calls by dose curve;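 note: HEK293 GripTite cells with ER-alpha and UAS-driven beta-lactamase reporter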)
[7] = target: Estrogen receptor (Homo sapiens) (UniProt P03372); experiment: qHTS assay to identify small molecule agonists of the estrogen receptor alpha (ER-alpha) signaling pathway using the BG1 cell line (AID 743079); note: nearly all actives have a fitted effect of over 20% in size; note: potency is the fitted concentration of half-maximal effect
[8] = qHTS assay to identify small molecule antagonists of the estrogen receptor alpha (ER-alpha) signaling pathway using the BG1 cell line (AID 743080; calls by dose curve;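 note: BG1 cells stimulated with 17beta-estradiol alongside compound; series mostly up to about 70 µM; nearly all actives have a fitted effect of over 25% in size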)
How it was run: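 Quantitative HTS on the Tox21 10K library: BG1 cells with endogenous ER-alpha and ERE-luciferase reporter, 17beta-estradiol stimulation, 21.5 h compound exposure, luminescence endpoint with parallel fluorescence cytotoxicity counter-read.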

[9] = qHTS assay to identify small molecule antagonists of the estrogen receptor alpha (ER-alpha) signaling pathway using the BG1 cell line - cell viability counter screen (AID 743081);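 note: compound given together with 17beta-estradiol as the ER stimulus; series mostly up to about 70 µM; nearly all actives have a fitted effect of over 45% in size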
Aromatase (Homo sapiens) = Aromatase (Homo sapiens) (UniProt P11511); experiment: qHTS assay to identify aromatase inhibitors (AID 743083); note: series mostly up to about 70 µM; nearly all actives have a fitted effect of over 55% in size

Measured: Potency

Estrogen receptor (Homo sapiens), sequence (P03372 whole entry, looked up): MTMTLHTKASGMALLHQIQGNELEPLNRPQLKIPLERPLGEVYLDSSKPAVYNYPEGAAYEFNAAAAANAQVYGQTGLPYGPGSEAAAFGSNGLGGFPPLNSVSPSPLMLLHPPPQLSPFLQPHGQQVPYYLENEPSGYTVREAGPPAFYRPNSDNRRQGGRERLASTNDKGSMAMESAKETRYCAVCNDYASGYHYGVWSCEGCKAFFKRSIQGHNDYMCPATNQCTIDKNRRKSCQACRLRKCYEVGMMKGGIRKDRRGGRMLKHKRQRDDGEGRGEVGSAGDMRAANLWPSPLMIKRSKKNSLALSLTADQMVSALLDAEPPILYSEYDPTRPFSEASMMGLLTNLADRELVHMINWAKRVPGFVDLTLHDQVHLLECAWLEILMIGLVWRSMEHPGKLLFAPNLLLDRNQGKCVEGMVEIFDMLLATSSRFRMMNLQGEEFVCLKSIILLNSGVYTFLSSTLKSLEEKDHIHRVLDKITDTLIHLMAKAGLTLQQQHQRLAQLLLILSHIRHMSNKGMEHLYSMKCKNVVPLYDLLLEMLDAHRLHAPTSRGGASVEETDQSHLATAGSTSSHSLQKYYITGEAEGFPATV
Aromatase (Homo sapiens), sequence (P11511 whole entry, looked up): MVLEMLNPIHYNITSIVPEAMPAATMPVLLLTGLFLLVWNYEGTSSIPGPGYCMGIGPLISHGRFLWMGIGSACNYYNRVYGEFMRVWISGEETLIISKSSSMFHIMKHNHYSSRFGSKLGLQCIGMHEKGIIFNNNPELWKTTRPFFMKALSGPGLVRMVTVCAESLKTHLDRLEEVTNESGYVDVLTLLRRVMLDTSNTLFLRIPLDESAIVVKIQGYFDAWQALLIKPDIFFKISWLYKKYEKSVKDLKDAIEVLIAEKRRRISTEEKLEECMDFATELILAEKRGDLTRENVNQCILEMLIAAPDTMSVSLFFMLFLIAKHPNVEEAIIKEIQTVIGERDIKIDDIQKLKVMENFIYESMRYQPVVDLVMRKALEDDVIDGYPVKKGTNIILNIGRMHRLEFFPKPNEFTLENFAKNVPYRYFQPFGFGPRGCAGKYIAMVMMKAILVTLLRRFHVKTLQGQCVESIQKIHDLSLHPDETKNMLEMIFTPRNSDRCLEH

CC(=O)CC(C)(C)C1CCCCC1
inactive: all assays above

C1CN(CCOCCN2CCOCC2)CCO1
inactive: all assays above

O=C(O)CCCl
inactive: all assays above

CCOC(C)(C)C
inactive: all assays above

CCCCC/C=C\CCC=O
inactive: all assays above

CCC(C)C1CCCCC1=O (centres undefined)
inactive: all assays above

NS(=O)(=O)c1ccc(C(=O)O)cc1
inactive: all assays above

CC(C)(O)C#CC(C)(C)O
inactive: all assays above

CN(C)CCCNCCCN(C)C
inactive: all assays above

NS(=O)(=O)c1cc(C(=O)O)cc(N2CCCC2)c1Oc1ccccc1
inactive: all assays above

O=C[C@H](O)[C@@H](O)[C@H](O)[C@H](O)CO
inactive: all assays above

C[C@@H]1CCN(C(=O)[C@H](CCCN=C(N)N)NS(=O)(=O)c2cccc3c2NC[C@H](C)C3)[C@@H](C(=O)O)C1
inactive: all assays above

CCOC(=O)[C@H](CCc1ccccc1)N[C@@H](C)C(=O)N1[C@H](C(=O)O)C[C@@H]2CCC[C@@H]21
inactive: all assays above

C=C(C)CS(=O)(=O)O
inactive: all assays above

CCOC(=O)Nc1ccc(NCc2ccc(F)cc2)nc1N
3.35 µM (active) and inactive: [7]
not listed: Aromatase (Homo sapiens)
inactive: all other assays above

OC1CCCCC1c1ccccc1 (centres undefined)
inactive: all assays above

O=[N+]([O-])c1ccc(F)cc1F
inactive: all assays above

NCCCNCCSP(=O)(O)O
inactive: all assays above

CCC(=O)OC(C)c1ccccc1 (centres undefined)
inactive: all assays above

CCOC(=O)C(=O)OCC
inactive: all assays above

COC(=O)NN
inactive: all assays above

O=C1CCCCCCCCCCCN1
inactive: all assays above
